# Measurements taken from PubChem BioAssay (NCATS).
# Inconclusive results are not listed. Entries that show only a call come without a potency. Calls of active or inactive are those of the source. Unless noted, calls follow the shape of the dose curve; as a rule, active = well fitted curve in the direction sought with a large enough effect; inconclusive = small, poorly fitted or top-dose-only effect, or another doubt; inactive = no such curve, though single readings can be large; an effect the other way counts as inactive or inconclusive.
# Legend:
# [1] = Validation screen for small molecules that induce genotoxicity in human embryonic kidney (HEK293T) cells expressing luciferase-tagged ELG1 (AID 493106); also: potency is read from the fitted curve at half-maximal effect
# How it was run: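 qHTS format; 2,000 HEK293T ELG1-luc cells/well; 23 nL compound via pin tool; 16 hr, 37 °C/5% CO2; ONE-Glo, 30 min RT; luminescence read.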
# [2] = molecular target: Thyrotropin-releasing hormone receptor (Homo sapiens) (UniProt P34981); assay: qHTS for Small Molecule Agonists and Allosteric Enhancers of Human TRH Receptor: Validation Screen for Agonists (AID 493127;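 active = calcium activation more than 3 SD above the typical response in the agonist read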;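 also: intracellular calcium rise by fluo-8 fluorescence before TRH EC20 addition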); details: TRH receptor agonist cell assay; at 2 µM; stronger effect = higher value
# How it was run: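 Read-out: intracellular calcium release measured kinetically by FDSS (fluo-8, ex 480/em 530 nm), 1 reading/s after a 10-cycle baseline. TRHR cells, 2000/well, cultured 18 h at 33.5C, dye-loaded at room temp. Compound-evoked positive calcium signal flags agonists.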
# [3] = Nrf2 qHTS screen for inhibitors: Validation (AID 493153; active = well fitted inhibition curve with a large enough effect in the main read-out, with a control signal flat, not every such curve was filed as active; also: potency is read from the fitted curve at half-maximal effect); details: Potency: luciferase luminescence; viability change: measured here: cytotoxicity max response
# How it was run: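 Concentration-response test in A549 ARE_Fluc reporter cells (5% FBS OPTI-MEM), compound exposure 18-24 h at 37°C, 5% CO2. Cell viability measured first by CellTiter-Fluor fluorescence; ARE-driven luciferase luminescence then measured as Nrf2 activity.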
# [4] = qHTS for Inhibitors of Cell Surface uPA Generation: Validation Assay (AID 493164);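 also: RAW 264.7 macrophage cells exposed to compound for 18 h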
# How it was run: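 Compounds are titrated over seven points (2.45 nM–38.3 uM final) onto pre-plated RAW 264.7 cells and incubated for 18 h. Retained intracellular ATP, measured with ATP-Lite, indicates blocked lethal factor entry.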
# [5] = molecular target: Galactokinase (Homo sapiens) (UniProt P51570); assay: qHTS Validation Assay for Inhibitors of Human Galactokinase (GALK) (AID 493189)
# How it was run: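 Luminescence from leftover ATP (Kinase-Glo Plus, 10 min) served as read-out after a 1 h room-temperature reaction of 5 nM GALK, 100 uM galactose and 35 uM ATP at pH8.0.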
# [6] = molecular target: Phosphoglycerate kinase, glycosomal (Trypanosoma brucei brucei) (UniProt P07378); assay: qHTS Validation Assay to Find Inhibitors of Phosphoglycerate Kinase (AID 504547)
# How it was run: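 In TEA buffer (100mM, pH 7.6) containing 5mM MgCl2 and 0.01% Tween-20, the GAPDH-coupled PGK reaction proceeded for 60 minutes at room temperature before a single luminescence reading using Kinase-Glo Plus.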
# [7] = molecular target: phosphoglycerate mutase (Leishmania major) (UniProt Q4Q090); assay: qHTS Validation Assay to Find Inhibitors of Phosphoglycerate Mutase (AID 504548); details: Potency: inhibition qHTS;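 also: end-point luminescence from Kinase-GloPlus after the PGAM reaction; series mostly up to about 58 µM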
# How it was run: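 Inhibition of L. major PGAM was assessed by Kinase-GloPlus luminescence following a 45-minute room-temperature reaction with enzyme at 1.25nM final.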
# [8] = molecular target: DNA dC->dU-editing enzyme APOBEC-3G (Homo sapiens) (UniProt Q9HC16); assay: qHTS for inhibitors of Vif-A3G interactions: Validation (AID 588379)
# How it was run: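 Yellow fluorescence (Ex 488, Em 500-530) of Vif-coexpressing HeLa A3G-eYFP cells, scanned by Acumen cytometer, reports blocked A3G degradation. Cells plated at 700/well overnight at 37 deg C before compound addition, then a further overnight compound incubation at 37 deg C.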
# [9] = molecular target: Peptidyl-prolyl cis-trans isomerase NIMA-interacting 1 (Homo sapiens) (UniProt Q13526); assay: qHTS Validation Assay to Find Inhibitors of Pin1 (AID 504536; active = well fitted inhibition curve with a large enough effect in the polarisation, with a control signal flat, not every such curve was filed as active; the % refers to the polarisation)
# How it was run: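 Fluorescence polarization competition: compounds (titration) displace HiFluor-488-labeled Pin1-1b peptide from Pin1 (0.3 uM final) in pH 7.5 HEPES buffer with DTT, 10 min at room temperature; %Activity normalized to no-enzyme wells, curves fitted.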
# [10] = molecular target: Ubiquitin carboxyl-terminal hydrolase 1 (Homo sapiens) (UniProt O94782); assay: Inhibitors of USP1/UAF1: Pilot qHTS (AID 504865); also: nearly all actives have a fitted effect of over 35% in size; also: potency is read from the fitted curve at half-maximal effect
# How it was run: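 1nM USP1/UAF1 + cpd, 15 min RT; start w/ Ub-Rho 150nM final; kinetic FL 480/540 nm, 6 reads q60 s. Buffer 50mM HEPES pH 7.8, 0.5mM EDTA, 1mM TCEP, 0.01% Tween-20, 0.1 mg/ml BSA.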
# [11] = qHTS for Inhibitors of ATXN expression: Validation (AID 588378); also: nearly all actives have a fitted effect of over 75% in size; also: potency is read from the fitted curve at half-maximal effect
# How it was run: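 Cells: HEK293-ATXN2-FFLuc, phenol-red free DMEM, 2 h attachment. Compound pin-transfer, 24 h, 37 degrees C, 5% CO2. CellTiter-Fluor 30 min, Ex405/Em525; Bright-Glo 5 min, luminescence 2 s exposure.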
# [12] = Validation screen for small molecules that induce DNA re-replication in SW480 colon adenocarcinoma cells (AID 504364)
# How it was run: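 Read-out: total Hoechst intensity of nuclei by fluorescence scanning imager; hits raise the fraction of nuclei with elevated DNA content. Cells received compound for 48 hr at 37 C before a 40 min stain.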
# [13] = qHTS for Inhibitors of ATXN expression: Validation of Cytotoxic Assay (AID 588349)
# How it was run: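 Cytotoxicity counter-screen: HEK293 cells exposed to compound titrations, 72 hr, 37 degrees C. Read-out is intracellular ATP (CellTiter Glo luminescence) as a viability measure.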
# [14] = molecular target: ATPase family AAA domain-containing protein 5 (Homo sapiens) (UniProt Q96QE3); assay: Validation screen for small molecules that inhibit ELG1-dependent DNA repair in human embryonic kidney (HEK293T) cells expressing luciferase-tagged ELG1 (AID 493107); also: nearly all actives have a fitted effect of over 70% in size; also: potency is read from the fitted curve at half-maximal effect
# How it was run: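 ELG1-luciferase HEK293T reporter; 5-fluorouridine + compound/DMSO, 16 hr, 37 °C, 5% CO2; ONE-Glo 30 min RT; luminescence read, qHTS format.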
# Sequence of Thyrotropin-releasing hormone receptor (Homo sapiens) (P34981 whole entry, looked up): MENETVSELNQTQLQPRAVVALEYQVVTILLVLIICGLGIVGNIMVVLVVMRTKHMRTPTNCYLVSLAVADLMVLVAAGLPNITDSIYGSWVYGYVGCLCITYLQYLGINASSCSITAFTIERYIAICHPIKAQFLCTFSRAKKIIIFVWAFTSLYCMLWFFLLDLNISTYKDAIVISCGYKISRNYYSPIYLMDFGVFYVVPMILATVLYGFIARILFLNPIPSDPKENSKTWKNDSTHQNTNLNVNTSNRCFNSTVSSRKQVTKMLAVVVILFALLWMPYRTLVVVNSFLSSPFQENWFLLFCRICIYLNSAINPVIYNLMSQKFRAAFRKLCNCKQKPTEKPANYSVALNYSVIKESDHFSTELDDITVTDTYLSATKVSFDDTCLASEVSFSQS
# Sequence of ATPase family AAA domain-containing protein 5 (Homo sapiens) (Q96QE3 whole entry, looked up, the tested form may be a part): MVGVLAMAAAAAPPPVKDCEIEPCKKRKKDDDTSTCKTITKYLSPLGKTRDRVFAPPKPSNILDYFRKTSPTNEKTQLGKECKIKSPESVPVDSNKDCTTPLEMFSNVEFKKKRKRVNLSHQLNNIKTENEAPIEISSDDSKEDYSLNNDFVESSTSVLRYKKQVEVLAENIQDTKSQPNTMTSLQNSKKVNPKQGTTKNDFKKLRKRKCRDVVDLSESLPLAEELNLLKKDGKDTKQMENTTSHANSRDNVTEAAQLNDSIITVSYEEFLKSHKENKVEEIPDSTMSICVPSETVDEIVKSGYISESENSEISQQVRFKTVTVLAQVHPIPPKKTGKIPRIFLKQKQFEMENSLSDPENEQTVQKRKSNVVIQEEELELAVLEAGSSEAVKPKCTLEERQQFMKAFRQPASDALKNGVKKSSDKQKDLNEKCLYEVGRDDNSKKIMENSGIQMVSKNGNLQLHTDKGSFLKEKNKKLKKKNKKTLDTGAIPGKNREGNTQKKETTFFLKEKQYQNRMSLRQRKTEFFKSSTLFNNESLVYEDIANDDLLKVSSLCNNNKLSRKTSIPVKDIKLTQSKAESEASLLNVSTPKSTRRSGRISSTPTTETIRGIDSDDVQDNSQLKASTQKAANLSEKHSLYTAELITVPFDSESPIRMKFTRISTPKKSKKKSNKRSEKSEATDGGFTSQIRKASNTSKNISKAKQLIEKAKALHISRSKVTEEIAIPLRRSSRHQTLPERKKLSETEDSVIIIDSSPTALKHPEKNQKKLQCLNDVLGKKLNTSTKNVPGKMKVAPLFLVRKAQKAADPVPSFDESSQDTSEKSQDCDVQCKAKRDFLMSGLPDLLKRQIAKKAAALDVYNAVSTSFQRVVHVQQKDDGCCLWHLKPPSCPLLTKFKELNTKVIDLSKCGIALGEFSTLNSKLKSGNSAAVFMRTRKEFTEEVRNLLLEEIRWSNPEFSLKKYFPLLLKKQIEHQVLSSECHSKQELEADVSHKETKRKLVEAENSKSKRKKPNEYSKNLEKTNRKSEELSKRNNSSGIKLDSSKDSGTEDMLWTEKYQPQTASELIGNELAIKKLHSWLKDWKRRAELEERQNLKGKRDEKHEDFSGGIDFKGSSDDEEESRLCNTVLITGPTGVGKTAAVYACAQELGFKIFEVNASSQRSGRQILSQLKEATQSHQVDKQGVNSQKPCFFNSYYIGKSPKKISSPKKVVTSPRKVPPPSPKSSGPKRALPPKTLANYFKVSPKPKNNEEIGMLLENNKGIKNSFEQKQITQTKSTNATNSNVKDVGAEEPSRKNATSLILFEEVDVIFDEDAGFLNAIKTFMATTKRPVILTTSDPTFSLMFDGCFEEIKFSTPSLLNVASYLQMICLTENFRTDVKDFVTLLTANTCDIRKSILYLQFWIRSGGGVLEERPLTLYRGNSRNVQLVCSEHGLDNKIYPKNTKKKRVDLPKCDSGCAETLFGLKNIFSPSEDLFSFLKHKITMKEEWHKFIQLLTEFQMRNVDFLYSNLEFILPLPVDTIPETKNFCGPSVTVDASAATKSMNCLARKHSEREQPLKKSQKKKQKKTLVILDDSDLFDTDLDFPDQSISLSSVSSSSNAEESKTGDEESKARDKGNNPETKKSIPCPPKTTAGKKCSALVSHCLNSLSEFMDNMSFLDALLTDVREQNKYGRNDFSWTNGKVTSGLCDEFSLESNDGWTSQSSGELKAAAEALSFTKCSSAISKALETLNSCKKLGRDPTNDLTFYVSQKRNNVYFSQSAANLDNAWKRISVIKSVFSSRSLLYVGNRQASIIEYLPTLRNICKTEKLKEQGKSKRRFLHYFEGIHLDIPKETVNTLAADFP
# Sequence of Phosphoglycerate kinase, glycosomal (Trypanosoma brucei brucei) (P07378 whole entry, looked up): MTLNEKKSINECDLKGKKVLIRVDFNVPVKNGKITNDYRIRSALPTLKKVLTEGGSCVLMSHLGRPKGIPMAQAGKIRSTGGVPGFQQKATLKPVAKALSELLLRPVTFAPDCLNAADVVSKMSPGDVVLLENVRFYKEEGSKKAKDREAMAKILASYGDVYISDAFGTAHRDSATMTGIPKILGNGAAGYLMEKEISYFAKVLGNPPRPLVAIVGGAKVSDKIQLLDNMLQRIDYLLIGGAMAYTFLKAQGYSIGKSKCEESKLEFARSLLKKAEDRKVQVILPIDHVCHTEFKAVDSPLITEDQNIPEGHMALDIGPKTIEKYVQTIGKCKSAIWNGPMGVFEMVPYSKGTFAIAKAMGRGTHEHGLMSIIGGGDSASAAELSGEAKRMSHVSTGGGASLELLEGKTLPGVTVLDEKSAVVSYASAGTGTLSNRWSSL
# Sequence of Ubiquitin carboxyl-terminal hydrolase 1 (Homo sapiens) (O94782 whole entry, looked up): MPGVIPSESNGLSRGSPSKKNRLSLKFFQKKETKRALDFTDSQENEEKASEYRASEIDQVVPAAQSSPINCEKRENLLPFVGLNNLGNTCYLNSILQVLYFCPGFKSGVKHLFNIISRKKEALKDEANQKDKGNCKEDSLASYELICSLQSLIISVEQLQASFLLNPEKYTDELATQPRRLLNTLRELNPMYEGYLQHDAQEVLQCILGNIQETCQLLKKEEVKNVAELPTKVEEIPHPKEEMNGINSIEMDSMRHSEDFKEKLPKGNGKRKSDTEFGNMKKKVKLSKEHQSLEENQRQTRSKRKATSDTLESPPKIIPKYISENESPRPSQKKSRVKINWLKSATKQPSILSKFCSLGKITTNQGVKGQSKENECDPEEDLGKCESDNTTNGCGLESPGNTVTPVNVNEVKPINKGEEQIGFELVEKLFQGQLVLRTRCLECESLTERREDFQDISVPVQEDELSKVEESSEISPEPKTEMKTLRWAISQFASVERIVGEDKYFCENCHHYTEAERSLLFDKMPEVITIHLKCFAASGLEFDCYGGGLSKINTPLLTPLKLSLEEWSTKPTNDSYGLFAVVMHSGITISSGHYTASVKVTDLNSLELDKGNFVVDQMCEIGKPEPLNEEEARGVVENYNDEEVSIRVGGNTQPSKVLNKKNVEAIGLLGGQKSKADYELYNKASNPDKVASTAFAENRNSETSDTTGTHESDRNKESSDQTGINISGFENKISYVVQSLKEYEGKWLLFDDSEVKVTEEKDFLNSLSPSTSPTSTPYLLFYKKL
# Sequence of Galactokinase (Homo sapiens) (P51570 whole entry, looked up): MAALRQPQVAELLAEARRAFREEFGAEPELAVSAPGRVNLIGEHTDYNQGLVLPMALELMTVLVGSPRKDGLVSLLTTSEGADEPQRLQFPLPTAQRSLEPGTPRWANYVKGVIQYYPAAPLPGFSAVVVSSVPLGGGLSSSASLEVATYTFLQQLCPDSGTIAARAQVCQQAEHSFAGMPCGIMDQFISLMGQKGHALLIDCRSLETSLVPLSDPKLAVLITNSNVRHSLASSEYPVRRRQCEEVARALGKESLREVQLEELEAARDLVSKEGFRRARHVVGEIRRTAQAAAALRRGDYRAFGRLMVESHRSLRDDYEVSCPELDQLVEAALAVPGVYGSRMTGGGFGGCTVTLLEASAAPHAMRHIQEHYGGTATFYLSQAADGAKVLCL
# Sequence of phosphoglycerate mutase (Leishmania major) (Q4Q090 1-553): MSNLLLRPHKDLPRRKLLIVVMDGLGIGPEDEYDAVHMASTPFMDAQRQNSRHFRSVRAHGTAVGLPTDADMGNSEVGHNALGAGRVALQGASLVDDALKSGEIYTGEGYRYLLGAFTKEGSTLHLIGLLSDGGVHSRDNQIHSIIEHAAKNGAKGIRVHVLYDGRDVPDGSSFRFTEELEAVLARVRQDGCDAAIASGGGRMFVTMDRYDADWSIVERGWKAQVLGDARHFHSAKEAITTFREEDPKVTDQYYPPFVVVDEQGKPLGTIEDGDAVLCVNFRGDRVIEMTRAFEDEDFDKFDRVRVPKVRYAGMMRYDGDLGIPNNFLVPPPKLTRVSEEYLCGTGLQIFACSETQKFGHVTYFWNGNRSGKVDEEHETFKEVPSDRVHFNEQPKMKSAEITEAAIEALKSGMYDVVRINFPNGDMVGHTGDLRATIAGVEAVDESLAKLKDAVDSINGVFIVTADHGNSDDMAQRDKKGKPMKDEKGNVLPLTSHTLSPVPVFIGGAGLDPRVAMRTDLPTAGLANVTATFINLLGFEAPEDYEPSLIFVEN
# Sequence of Peptidyl-prolyl cis-trans isomerase NIMA-interacting 1 (Homo sapiens) (Q13526 whole entry, looked up): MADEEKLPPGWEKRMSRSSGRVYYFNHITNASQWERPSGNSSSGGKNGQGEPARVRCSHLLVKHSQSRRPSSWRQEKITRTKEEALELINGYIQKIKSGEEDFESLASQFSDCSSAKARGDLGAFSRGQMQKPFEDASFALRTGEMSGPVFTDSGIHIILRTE
# Sequence of DNA dC->dU-editing enzyme APOBEC-3G (Homo sapiens) (Q9HC16 whole entry, looked up): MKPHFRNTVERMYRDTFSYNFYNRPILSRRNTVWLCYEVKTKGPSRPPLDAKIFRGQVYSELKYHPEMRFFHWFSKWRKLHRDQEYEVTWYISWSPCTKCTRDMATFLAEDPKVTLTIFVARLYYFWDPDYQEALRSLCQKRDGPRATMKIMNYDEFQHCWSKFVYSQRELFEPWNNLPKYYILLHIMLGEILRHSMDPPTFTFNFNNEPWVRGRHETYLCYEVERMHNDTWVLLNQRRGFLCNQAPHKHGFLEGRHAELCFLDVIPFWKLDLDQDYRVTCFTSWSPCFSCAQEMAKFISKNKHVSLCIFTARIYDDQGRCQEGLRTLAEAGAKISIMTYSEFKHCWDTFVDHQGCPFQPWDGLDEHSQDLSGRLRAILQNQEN
Compound,Potency [1],activation [2],Potency [3],viability change [3] [%],outcome [4],Potency [5],Potency [6],Potency [7],Potency [8],Potency [9],Potency [10],Potency [11],Potency [12],Potency [13],Potency [14]
N#C/C(=C\c1ccc(O)c(O)c1)C(=O)NCCCc1ccccc1,inactive,0.625% (inactive),inactive,-10.3,inactive,inactive,inactive,inactive,inactive,,,,,,
COc1cc2nc(N3CCN(C(=O)OCc4ccccc4)C(C(=O)NC(C)(C)C)C3)nc(N)c2cc1OC (configuration not stated),inactive,-3.06% (inactive),inactive,-20.4,inactive,inactive,inactive,inactive,,inactive,inactive,inactive,,,
CN(C)c1ccc(/C=C2\C(=O)Nc3ccccc32)cc1,1.83 µM (active),-8.75% (inactive),,,inactive,inactive,inactive,inactive,,inactive,inactive,inactive,inactive,inactive,
COc1cccc(C(=O)NCCN2CCN(c3ccc(Cl)cc3)CC2)c1,inactive,0.562% (inactive),inactive,-10,inactive,inactive,inactive,inactive,,inactive,inactive,inactive,inactive,,
O=C(/C=C/c1ccc(O)cc1)c1ccc(O)cc1O,8.2 µM (active),-5.19% (inactive),inactive,-0.936,inactive,inactive,inactive,,,inactive,79.4 µM (active),inactive,,,
O=[N+]([O-])c1ccc(CSc2ncnc3c2ncn3[C@@H]2O[C@H](CO)[C@@H](O)[C@H]2O)cc1,inactive,,,,inactive,,inactive,inactive,,inactive,inactive,inactive,,,0.0206 µM (active)
CN(C)c1nc(N)c(C(=O)N=C(N)N)nc1Cl,inactive,0.625% (inactive),inactive,1.27,inactive,inactive,inactive,inactive,,inactive,inactive,,inactive,inactive,
CCCC1(C)C(C#N)(C#N)C1(C#N)C#N,,,,,inactive,,inactive,,,inactive,10 µM (active),,,,16.4 µM (active)
COc1cc(OC)c(/C=C2/C(=O)Nc3ccccc32)c(OC)c1,,1.38% (inactive),,,inactive,inactive,inactive,inactive,,inactive,inactive,,,,
C[N+]1(C)CCC(OC(=O)C(c2ccccc2)c2ccccc2)CC1,inactive,,inactive,1.14,inactive,,inactive,inactive,inactive,inactive,inactive,inactive,,inactive,
NO,inactive,,inactive,4.95,inactive,inactive,inactive,inactive,,inactive,inactive,inactive,inactive,inactive,
COc1ccccc1N1CCN(CCN(C(=O)c2ccc(I)cc2)c2ccccn2)CC1,inactive,,14.6 µM (active),-4.45,inactive,,inactive,inactive,,inactive,inactive,inactive,,,
Nc1nc(Nc2ccccc2)nc2c1ncn2[C@@H]1O[C@H](CO)[C@@H](O)[C@H]1O,,,inactive,-0.505,inactive,,inactive,inactive,,inactive,inactive,inactive,,inactive,5.8 µM (active)
CSc1ccccc1N1CCN(CCCCCC(=O)NC2CCCc3ccccc32)CC1 (configuration not stated),inactive,,,,,,inactive,inactive,,inactive,inactive,22.4 µM (active),,,
Cc1ccc(S(=O)(=O)/C=C/C#N)cc1,,,,,inactive,,inactive,inactive,,inactive,inactive,10 µM (active),,,20.6 µM (active)
Brc1c(Br)c(Br)c2n[nH]nc2c1Br,,0.938% (inactive),,,inactive,inactive,inactive,inactive,,inactive,,,inactive,inactive,
O=[N+]([O-])c1ccc2c(c1)S(=O)(=O)C=C2,inactive,,,,inactive,,inactive,inactive,,inactive,,6.31 µM (active),,,
CC(C)(C)c1ccc(S(=O)(=O)/C=C/C#N)cc1,,7.44% (inactive),,,inactive,inactive,inactive,inactive,,inactive,inactive,,inactive,,
O=c1[nH]c2cc(Cl)c(Cl)cc2[nH]c1=O,,0.75% (inactive),inactive,9.5,inactive,inactive,inactive,inactive,,inactive,inactive,inactive,inactive,inactive,
Nc1ncnc2c1ncn2[C@@H]1O[C@H](COP(=O)(O)OP(=O)(O)OP(=O)(O)OP(=O)(O)OC[C@@H]2O[C@H](n3cnc4c(N)ncnc43)[C@@H](O)[C@H]2O)[C@@H](O)[C@H]1O,inactive,,,,inactive,,inactive,inactive,,inactive,inactive,inactive,,inactive,
CNC(=O)[C@H]1O[C@@H](n2cnc3c(NCc4ccc(N)cc4)ncnc32)[C@H](O)[C@@H]1O,,,inactive,-2.65,inactive,,inactive,inactive,,inactive,inactive,inactive,,inactive,inactive
O=C(c1cc(O)c(O)c([N+](=O)[O-])c1)c1ccccc1F,inactive,-0.125% (inactive),,,inactive,inactive,,inactive,,,inactive,inactive,inactive,,
C#C[C@]1(O)CC[C@H]2[C@@H]3CCC4=Cc5oncc5CC4(C)[C@H]3CCC21C (some centres not stated),inactive,,,,inactive,,inactive,inactive,,inactive,,inactive,,inactive,
